# Compound activity from PubChem.
# Vc quorum ag – inducers of Vibrio cholerae quorum light production without autoinducers, primary screen, BH1578 luxS cqsA deficient, single point. activation, % at 18.7 µM. V. cholerae BH1578 lux reporter, luminescence, 6 h. hit rate 0.16% among 350,000; in the data active = activation mostly above about 9.7%, no sharp cut-off; inconclusive = no clear call, values can overlap the other calls; inactive = mostly below about 3.7%
# PfHsp40 rescue – rescue of yeast from PfHsp40 toxicity, primary screen, S. cerevisiae, ATP luminescence | growth rescue, % at 12.5 µM | S. cerevisiae expressing PfHsp40, growth rescue | hit rate 0.68% among 340,000; in the data active = growth rescue above about 28%, passing the limit was not always enough; inconclusive = no clear call, values can overlap the other calls;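 note: yeast W303a lacking pdr1 and pdr3 grown in galactose medium; growth measured after three days at 30 °C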
# Sa RN4220 lethal – growth inhibition of S. aureus RN4220, primary screen, OD600; hit rate 0.33% among 330,000; 16 h; inhibition, % (no concentration beside the values); AID 1259311, 2017; in the data active = inhibition above about 85%;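 note: plate controls were untreated cells for no effect and reference antibiotic for full effect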
# Sa ugtP lethal – growth inhibition of ugtP-null S. aureus, primary screen, RN4220 ugtP deletion, OD600; hit rate 0.54% among 330,000; growth inhibition, % (concentration not given with the values); 16 h; in the data active = growth inhibition above about 68%;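 note: plate controls were untreated wells for no effect and antibiotic for full effect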
# Mtb betalactam – beta-lactam sensitization of Mtb H37Rv, H37Rv; M. tuberculosis H37Rv growth with meropenem, percent inhibition; inhibition, % at 25 µM; hit rate 0.27% among 330,000; call rule not given here;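 note: growth measured after seven days incubation then overnight dye step; 0% = bacteria only wells and 100% = bacteria with antibiotic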
# Starred values were filed as active, the others as inactive; i = inactive; ? = inconclusive; . = no result given; + = active, no number. Most compounds without a hit are left out; they make up all but 1.2% or so of the library.
SMILES,Vc quorum ag,PfHsp40 rescue,Sa RN4220 lethal,Sa ugtP lethal,Mtb betalactam
Cc1ccc(C2=CC(c3ccc(C)cc3)n3ncnc3N2)cc1 (stereo unspecified),2.8,69.0*,4.4,4.9,46.0
OCCCn1c(C2CCCN2c2nc(-c3ccc(F)cc3)cs2)nc2cc(C(F)(F)F)ccc21 (stereo unspecified),0.8,145.2*,-18.4,-1.9,72.1
O=C(Cc1ccc(Br)cc1)N1CCOCC1,i,36.3*,4.8,7.8,4.0
O=C(O)c1ccc(C=NNC(=O)c2cc(-c3ccc4c5c(cccc35)CC4)n[nH]2)cc1,.,.,17.8,-12.7,.
CN(N=Cc1ccccc1Cl)c1ncc(Cl)cc1C(F)(F)F,.,.,-5.0,84.5*,.
COc1c(C=NNc2ccc([N+](=O)[O-])cc2[N+](=O)[O-])c(C)nn1-c1ccccc1,.,.,-3.3,-2.8,.
CC(C)CN(C(=O)c1cccc(S(=O)(=O)N2CCN(Cc3ccccc3)CC2)c1)C1CCS(=O)(=O)C1 (stereo unspecified),i,346.9*,-5.1,-7.6,-8.7
O=c1c([N+](=O)[O-])c(N2CCCCC2)c2ccccc2n1-c1ccccc1,+,0.0,-11.2,-3.7,6.5
CC(C)CCn1c(COc2ccccc2)n[nH]c1=S,-1.3,0.5,5.7,1.6,0.6
Cc1ccc(-c2cc(C(=O)NN=Cc3cccnc3)n[nH]2)o1,.,.,-0.4,-2.7,.
O=c1ccc(N=Nc2ccccc2)ccc1O,i,102.0*,-0.1,10.9,94.8
O=C(Nc1ccccc1Cc1ccccc1)c1ccccc1NS(=O)(=O)c1ccc(Cl)s1,-0.2,5.5,.,.,-1.4
COc1ccc(C=C(C#N)C(=O)Nc2ccc(C)cc2C)cc1C(=O)O,.,.,1.8,-1.1,.
O=C1CCCC2=C1C(c1ccc(Cl)cc1)n1c(sc(=Cc3ccc4ccncc4c3)c1=O)=N2 (stereo unspecified),.,.,-3.7,-4.3,.
COc1ccc(C2C=CCN(S(=O)(=O)c3ccc4ccccc4c3)CC(=O)N2Cc2ccc(F)cc2)cc1 (stereo unspecified),.,.,2.1,6.9,.
O=C(COC(=O)c1ccc(Br)o1)NCc1ccc2c(c1)OCO2,-1.6,-0.3,-2.1,6.0,5.2
O=c1cc(-c2ccc(O)cc2)oc2c(C3OC(CO)C(O)C(O)C3O)c(O)c(C3OC(CO)C(O)C(O)C3O)c(O)c12 (stereo unspecified),.,.,8.6,4.4,.
CC(C)CC1CN=C(N)N1CC1CCCN1CC(C)N1CC(Cc2ccccc2)N(CCc2ccc(Cl)c(Cl)c2)C1=N (stereo unspecified),.,.,100.8*,100.5*,.
O=c1c2cc(Br)ccc2nc(-c2ccc([N+](=O)[O-])cc2)n1O,-1.9,160.0*,62.9,40.2,96.9
O=C(Oc1cccc(C(=S)N2CCOCC2)c1)c1ccc([N+](=O)[O-])cc1[N+](=O)[O-],i,44.0*,3.4,15.5,57.7
C/C(C=NNc1nc(N2CCCCC2)nc(N2CCCCC2)n1)=C/c1ccccc1,.,.,-4.9,2.2,.
CCCn1nc(NC(=O)c2cccs2)c2cc3cc(OC)ccc3nc21,i,68.5*,-1.2,-10.2,70.8
O=C(Nc1nnc(SCc2ccc(F)cc2)s1)c1ccccn1,i,161.4*,98.4*,98.9*,.
O=C(NN=Cc1cccc(F)c1)c1c(O)c2ccccc2[nH]c1=O,.,.,99.4*,100.1*,.
COc1ccc(OCc2nnc(SCC(=O)Nc3ccc(C)cc3)o2)cc1,-0.3,-2.0,4.4,0.1,97.4
SMILES,Vc quorum ag,PfHsp40 rescue,Sa RN4220 lethal,Sa ugtP lethal,Mtb betalactam
CCCC(=O)OCCNc1cc(Sc2nc3ccccc3[nH]2)c2nonc2c1[N+](=O)[O-],-0.2,0.9,96.5*,100.0*,100.0
O=C(NC1CCCC1)c1ccc(Cn2c(=O)[nH]c3ccsc3c2=O)cc1,-0.7,50.8*,4.7,0.3,-4.6
Cc1ccc(CC(=O)NN=Cc2ccc(OC(=O)c3ccc([N+](=O)[O-])cc3)cc2)cc1,.,.,3.0,3.7,.
CCCCC(C(=O)O)C(C)CC(=O)Nc1cccc(C(=O)O)c1 (stereo unspecified),i,-1.9,-3.9,-8.6,4.9
COc1ccc(C=CC(=O)c2ccc([N+](=O)[O-])o2)cc1OC,.,.,48.1,100.0*,.
Cc1cccc2c1[nH]c1nc(NN=Cc3ccco3)nnc12,.,.,2.6,0.7,.
C[C@H]1C[C@H]2[C@@H]3CCC4=CC(=O)C=C[C@]4(C)[C@@]3(Cl)[C@@H](O)C[C@]2(C)[C@@]1(O)C(=O)CO,8.5,36.3*,.,.,-0.5
